# Reference: PubChem BioAssay (NCATS)
# Values without a mark were called inactive. Where a call stands in place of a potency, no number is given. Calls of active or inactive are those of the source. Unless noted, calls come from the whole dose curve; as a rule, active = well fitted curve in the direction sought with a large enough effect; inconclusive = small, poorly fitted or top-dose-only effect, or another doubt; inactive = no such curve, though single readings can be large; an effect the other way counts as inactive or inconclusive.
# Assays:
# [1] = biological target: DNA dC->dU-editing enzyme APOBEC-3G (Homo sapiens) (UniProt Q9HC16); experiment: qHTS for inhibitors of Vif-A3G interactions: Validation (AID 588379); details: Vif-A3G protein interaction assay; series mostly up to 46.1 µM
# Procedure, shortened: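 Yellow fluorescence (Ex 488, Em 500-530) of Vif-coexpressing HeLa A3G-eYFP cells, scanned by Acumen cytometer, reports blocked A3G degradation. Cells plated at 700/well overnight at 37 deg C before compound addition, then a further overnight compound incubation at 37 deg C.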
# [2] = qHTS for Inhibitors of ATXN expression: Validation (AID 588378); details: cell-based ATXN2 expression reporter assay, luminescence; series mostly up to 57.1 µM; note: potency is the fitted concentration of half-maximal effect; nearly all actives have a fitted effect of over 75% in size
# Procedure, shortened: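 Compounds were pinned onto attached HEK293 cells carrying an ATXN2-firefly luciferase construct and incubated 24 hrs at 37 degrees C. Each well then received a fluorescent viability reagent followed by luciferase substrate for end-point luminescence.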
# [3] = biological target: Estrogen receptor (Homo sapiens) (UniProt P03372); experiment: qHTS assay for small molecule antagonists of estrogen receptor alpha signaling (AID 588513; active = well fitted curve in the direction sought with a large enough effect in the signal ratio, with a control signal flat, not every such curve was filed as active; inconclusive = small, poorly fitted or top-dose-only effect, or effect the other way, or a change in a side signal; inactive = no such curve, though single readings can be large or run the other way; the % refers to the signal ratio; note: potency is the fitted concentration of half-maximal effect); details: ER-alpha-UAS-bla HEK293, beta-lactamase ratio, antagonist mode; series mostly up to 76.9 µM
# Procedure, shortened: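 Fluorescence from CCF4 substrate after 2 h at room temperature gave reporter activity; cells had been exposed to compound and 0.5nM 17-beta-estradiol for 18 h at 37 C. Hill-equation fitting yielded IC50 and maximal response.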
# [4] = biological target: Ubiquitin carboxyl-terminal hydrolase 1 (Homo sapiens) (UniProt O94782); experiment: Inhibitors of USP1/UAF1: Pilot qHTS (AID 504865); details: purified USP1/UAF1, Ub-rhodamine cleavage fluorescence; series mostly up to 114 µM; note: nearly all actives have a fitted effect of over 35% in size; note: potency is the fitted concentration of half-maximal effect
# Procedure, shortened: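 In 50mM HEPES pH 7.8 containing 0.5mM EDTA, 1mM TCEP, 0.1 mg/ml BSA and 0.01% Tween-20, 1nM USP1/UAF1 is exposed to compound for 15 min, then Ub-Rho (150nM final) is added and fluorescence is read over time.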
# [5] = biological target: Estrogen receptor (Homo sapiens) (UniProt P03372); experiment: qHTS assay for small molecule agonists of estrogen receptor alpha signaling (AID 588514; calls by dose curve; note: nearly all actives have a fitted effect of over 70% in size; note: potency is the fitted concentration of half-maximal effect); details: ER-alpha-UAS-bla HEK293, beta-lactamase ratio, 18 h; series mostly up to 76.8 µM
# Procedure, shortened: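 Efficacy is expressed against 20 nM 17-beta-estradiol (100%) and DMSO basal (0%); EC50 from Hill equation. Assay: beta-lactamase reporter in ER-alpha-UAS-bla HEK 293 cells, 18 h compound incubation, CCF4 detection.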
# [6] = biological target: Androgen receptor (Homo sapiens) (UniProt P10275); experiment: qHTS assay for small molecule agonists of androgen receptor signaling (AID 588515; active = well fitted curve in the direction sought with a large enough effect in the signal ratio, with a control signal flat; inconclusive = small, poorly fitted or top-dose-only effect, or effect the other way, or a change in a side signal; inactive = no such curve, though single readings can be large or run the other way; the % refers to the signal ratio; note: potency is the fitted concentration of half-maximal effect); details: AR-UAS-bla HEK293, beta-lactamase ratio, agonist 16 h; activation: hits give high values
# Procedure, shortened: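 Stimulation of an AR-responsive β-lactamase reporter in GripTite HEK293 cells was measured after 16 h compound exposure at 37 °C, via CCF4 fluorescence after 2 h RT. EC50 from Hill fits, normalized to R1881 at 30 nM.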
# [7] = biological target: Androgen receptor (Homo sapiens) (UniProt P10275); experiment: qHTS assay for small molecule antagonists of androgen receptor signaling (AID 588516; active = well fitted curve in the direction sought with a large enough effect in the signal ratio, with a control signal flat, not every such curve was filed as active; inconclusive = small, poorly fitted or top-dose-only effect, or effect the other way, or a change in a side signal; inactive = no such curve, though single readings can be large or run the other way; the % refers to the signal ratio); details: AR-UAS-bla HEK293, beta-lactamase ratio, antagonist mode, 16 h; series mostly up to 76.8 µM
# Procedure, shortened: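 Cells were plated and incubated 5 h, compounds added in titration, then R1881 (10 nM final) as agonist. After 16 h at 37 C, CCF4 substrate was loaded for 2 h at room temperature and fluorescence measured.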
# Ubiquitin carboxyl-terminal hydrolase 1 (Homo sapiens), sequence (O94782 whole entry, looked up): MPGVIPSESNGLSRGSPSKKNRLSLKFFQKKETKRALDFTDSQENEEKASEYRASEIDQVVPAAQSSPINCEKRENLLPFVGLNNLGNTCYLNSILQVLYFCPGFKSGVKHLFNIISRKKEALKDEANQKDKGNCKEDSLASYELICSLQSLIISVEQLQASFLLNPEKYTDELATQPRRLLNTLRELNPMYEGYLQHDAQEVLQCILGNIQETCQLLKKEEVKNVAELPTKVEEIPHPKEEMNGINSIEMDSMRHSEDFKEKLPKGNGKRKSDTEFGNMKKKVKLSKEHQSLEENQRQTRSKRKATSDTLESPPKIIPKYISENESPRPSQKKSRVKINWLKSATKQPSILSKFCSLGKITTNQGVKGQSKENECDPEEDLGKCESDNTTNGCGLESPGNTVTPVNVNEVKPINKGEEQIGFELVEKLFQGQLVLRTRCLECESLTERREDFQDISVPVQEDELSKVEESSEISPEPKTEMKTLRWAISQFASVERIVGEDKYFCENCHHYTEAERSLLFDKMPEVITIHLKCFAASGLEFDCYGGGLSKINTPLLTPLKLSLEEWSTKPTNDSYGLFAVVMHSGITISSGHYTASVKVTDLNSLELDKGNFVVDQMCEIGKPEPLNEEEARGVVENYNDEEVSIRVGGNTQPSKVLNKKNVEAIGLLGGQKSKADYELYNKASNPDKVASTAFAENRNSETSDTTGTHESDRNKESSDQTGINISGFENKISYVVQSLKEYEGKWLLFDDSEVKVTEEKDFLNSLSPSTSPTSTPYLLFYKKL
# Estrogen receptor (Homo sapiens), sequence (P03372 whole entry, looked up): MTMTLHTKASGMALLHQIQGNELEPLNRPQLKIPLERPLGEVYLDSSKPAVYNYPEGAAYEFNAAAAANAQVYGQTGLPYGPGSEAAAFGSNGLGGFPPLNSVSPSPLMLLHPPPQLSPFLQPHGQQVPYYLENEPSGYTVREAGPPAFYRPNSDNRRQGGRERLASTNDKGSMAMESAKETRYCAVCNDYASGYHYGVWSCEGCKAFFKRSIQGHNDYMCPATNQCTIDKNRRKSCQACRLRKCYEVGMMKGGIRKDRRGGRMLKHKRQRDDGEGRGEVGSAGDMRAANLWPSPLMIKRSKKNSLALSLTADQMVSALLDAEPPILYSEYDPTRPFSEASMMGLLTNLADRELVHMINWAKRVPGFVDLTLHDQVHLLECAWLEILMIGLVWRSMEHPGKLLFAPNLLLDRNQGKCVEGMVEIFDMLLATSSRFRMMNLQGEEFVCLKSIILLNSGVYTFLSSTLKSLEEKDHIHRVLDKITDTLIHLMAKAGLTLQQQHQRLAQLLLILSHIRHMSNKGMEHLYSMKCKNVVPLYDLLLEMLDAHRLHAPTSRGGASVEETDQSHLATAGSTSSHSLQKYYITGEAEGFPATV
# Androgen receptor (Homo sapiens), sequence (P10275 whole entry, looked up): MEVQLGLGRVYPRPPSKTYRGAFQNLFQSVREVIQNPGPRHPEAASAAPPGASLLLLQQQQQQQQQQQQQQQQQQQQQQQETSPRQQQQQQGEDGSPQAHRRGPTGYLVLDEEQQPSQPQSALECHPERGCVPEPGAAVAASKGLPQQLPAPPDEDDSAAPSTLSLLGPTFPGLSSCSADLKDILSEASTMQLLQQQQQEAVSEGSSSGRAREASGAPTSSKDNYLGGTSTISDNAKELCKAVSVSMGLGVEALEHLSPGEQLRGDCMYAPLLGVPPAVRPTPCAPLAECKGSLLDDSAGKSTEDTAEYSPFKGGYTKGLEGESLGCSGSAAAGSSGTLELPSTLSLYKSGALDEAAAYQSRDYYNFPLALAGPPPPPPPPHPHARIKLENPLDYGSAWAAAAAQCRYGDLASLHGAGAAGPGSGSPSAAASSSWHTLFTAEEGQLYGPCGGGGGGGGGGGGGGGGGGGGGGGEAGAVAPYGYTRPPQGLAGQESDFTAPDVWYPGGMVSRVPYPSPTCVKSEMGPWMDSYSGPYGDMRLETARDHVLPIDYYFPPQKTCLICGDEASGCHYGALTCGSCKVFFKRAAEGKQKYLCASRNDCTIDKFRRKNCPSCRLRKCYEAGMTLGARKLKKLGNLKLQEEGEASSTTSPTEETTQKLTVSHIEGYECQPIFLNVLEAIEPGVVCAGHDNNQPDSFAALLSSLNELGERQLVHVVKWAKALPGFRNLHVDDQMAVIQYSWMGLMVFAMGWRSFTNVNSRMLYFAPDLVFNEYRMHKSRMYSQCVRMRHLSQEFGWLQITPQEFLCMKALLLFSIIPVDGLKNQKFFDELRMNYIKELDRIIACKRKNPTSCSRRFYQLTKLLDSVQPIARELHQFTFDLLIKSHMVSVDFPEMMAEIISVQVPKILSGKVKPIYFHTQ
# DNA dC->dU-editing enzyme APOBEC-3G (Homo sapiens), sequence (Q9HC16 whole entry, looked up): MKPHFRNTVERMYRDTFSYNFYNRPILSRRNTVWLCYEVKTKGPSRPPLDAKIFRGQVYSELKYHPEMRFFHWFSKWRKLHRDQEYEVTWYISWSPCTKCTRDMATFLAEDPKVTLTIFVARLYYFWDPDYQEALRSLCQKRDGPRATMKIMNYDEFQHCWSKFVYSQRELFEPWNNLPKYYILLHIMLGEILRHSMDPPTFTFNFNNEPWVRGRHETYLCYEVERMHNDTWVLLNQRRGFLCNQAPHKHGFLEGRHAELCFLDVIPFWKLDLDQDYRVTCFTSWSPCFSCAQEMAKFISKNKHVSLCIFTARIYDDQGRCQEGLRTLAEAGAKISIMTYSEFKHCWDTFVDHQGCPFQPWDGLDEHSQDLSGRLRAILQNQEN
structure (smiles),measurement,setting,value
O=C(O)c1nn(Cc2ccc(Cl)cc2Cl)c2ccccc12,outcome,[1],inactive
COc1ccc(C(=O)N2CCCC2=O)cc1,outcome,[1],inactive
CC[C@H]1CN2CCc3cc(OC)c(OC)cc3[C@@H]2C[C@@H]1C[C@H]1NCCc2cc(OC)c(OC)cc21,Potency,[2],0.282 µM (active)
COC(=O)C1=C(C)NC(C)=C(C(=O)OC)C1c1ccccc1[N+](=O)[O-],Potency,[2],11.2 µM (active)
NC(N)=NC(=O)c1nc(Cl)c(N)nc1N,Potency,[3],inactive
O=c1n(Cl)c(=O)n(Cl)c(=O)n1Cl,Potency,[4],inactive
same,Potency,[3],inactive
N#Cc1nn(-c2c(Cl)cc(C(F)(F)F)cc2Cl)c(N)c1S(=O)C(F)(F)F (configuration not stated),Potency,[4],inactive
same,Potency,[5],inactive
Oc1ccc2[nH]cc(CCCCN3CC=C(c4ccccc4)CC3)c2c1,outcome,[1],inactive
C[N+](C)(C)CCOC(=O)C(O)(c1ccccc1)c1ccccc1,Potency,[4],inactive
O=C(NC(=O)c1c(F)cccc1F)Nc1cc(Cl)c(OC(F)(F)C(F)C(F)(F)F)cc1Cl (configuration not stated),Potency,[3],inactive
same,Potency,[5],inactive
same,activation,[6],-6.9%
same,outcome,[7],inactive
c1ccc2nc(N3CCNCC3)ccc2c1,Potency,[4],inactive
same,outcome,[1],inactive
Oc1c(Br)cc(Br)cc1Br,Potency,[4],inactive
same,Potency,[3],inactive
same,Potency,[5],inactive
CNC(=O)NC(O)C(Cl)(Cl)Cl (configuration not stated),Potency,[4],inactive
CCS(=O)(=O)C(C)(C)S(=O)(=O)CC,Potency,[4],inactive
COP(=S)(OC)Oc1ccc(Sc2ccc(OP(=S)(OC)OC)cc2)cc1,Potency,[5],inactive
same,activation,[6],-10.3%
same,outcome,[7],inactive
CNC(=O)Oc1cccc2ccccc12,Potency,[4],inactive
same,Potency,[3],inactive
same,Potency,[5],inactive
CN1C(=O)[C@@H](NC(=O)c2cc3ccccc3[nH]2)N=C(c2ccccc2)c2ccccc21,Potency,[4],inactive
C[N+]1(CCC(C(N)=O)(c2ccccc2)c2ccccc2)CCCCC1,Potency,[4],inactive
Nc1ccc(N)cc1,Potency,[4],inactive
CN1[C@@H]2CC[C@H]1CC(OC(=O)c1cc(Cl)cc(Cl)c1)C2 (some centres not stated),outcome,[1],inactive
COP(=O)(OC)OC=C(Cl)Cl,Potency,[4],inactive
same,Potency,[3],inactive
same,Potency,[5],inactive
CN(C)C(=S)SSC(=S)N(C)C,Potency,[4],inactive
same,Potency,[3],inactive
same,Potency,[5],inactive
CN1C(=O)CN=C(c2ccccc2)c2cc([N+](=O)[O-])ccc21,Potency,[4],inactive
CCOC(=O)NC(O)C(Cl)(Cl)Cl (configuration not stated),Potency,[4],inactive
CC(Cc1ccccc1)NCc1ccccc1Cl (configuration not stated),Potency,[4],inactive
CCCCCCCCC(=O)NCc1ccc(O)c(OC)c1,Potency,[4],inactive
same,Potency,[3],inactive
Oc1ccc(Cl)cc1Cc1cc(Cl)ccc1O,Potency,[3],44.7 µM [inconclusive] (active)
same,outcome,[7],inactive
Cc1c(Cl)c(=O)oc2cc(OP(=O)(OCCCl)OCCCl)ccc12,Potency,[4],inactive
C[C@]12Cc3nonc3C[C@@H]1CC[C@@H]1[C@@H]2CC[C@@]2(C)[C@H]1CC[C@]2(C)O,Potency,[4],inactive
c1cc2c(c(N3CCNCC3)c1)OCCO2,Potency,[4],inactive
Cc1ccc(N=CN(C)C=Nc2ccc(C)cc2C)c(C)c1,Potency,[4],inactive
same,Potency,[5],inactive
CCC1(c2ccccc2)CCC(=O)NC1=O (configuration not stated),Potency,[4],inactive
CCN(CC)CCOC(=O)C(C)(c1ccccc1)c1ccccc1,Potency,[4],inactive
COCC(=O)N(c1c(C)cccc1C)C(C)C(=O)OC (configuration not stated),Potency,[4],inactive
same,Potency,[3],inactive
ClC1=C(Cl)C2(Cl)C(CBr)CC1(Cl)C2(Cl)Cl (configuration not stated),Potency,[4],inactive
C[C@@H]1C[C@@H]([C@H](O)CC2CC(=O)NC(=O)C2)C(=O)[C@@H](C)C1,outcome,[1],inactive
CCN(Cc1ccc(Cl)nc1)/C(=C/[N+](=O)[O-])NC,Potency,[4],inactive
CCC(=O)O[C@H]1CC[C@H]2[C@@H]3CCC4=CC(=O)CC[C@]4(C)[C@H]3CC[C@]12C,Potency,[5],2.82 µM (active)
same,Potency,[6],0.0089 µM (active)
O=C1NCN(c2ccccc2)C12CCN(CCCOc1ccc(F)cc1)CC2,Potency,[4],inactive
same,outcome,[1],inactive
C[C@H]1C(=O)O[C@@H]2CCN3CC=C(COC(=O)[C@](C)(O)[C@]1(C)O)[C@H]23,Potency,[4],inactive
same,Potency,[3],inactive
same,Potency,[5],inactive
O=C(CCl)c1ccc(Cl)cc1Cl,Potency,[5],inactive
CN1CCc2cc(Cl)c(O)cc2[C@H]2c3ccccc3CC[C@@H]21,Potency,[4],inactive
CC[n+]1c(-c2ccccc2)c2cc(N)ccc2c2ccc(N)cc21,Potency,[4],39.8 µM (active)
same,Potency,[5],inactive
CCNc1nc(Cl)nc(NCC)n1,Potency,[4],inactive
same,Potency,[5],inactive
CCCCCCCCCCCC[N+](C)(C)CCOc1ccccc1,Potency,[4],79.4 µM (active)
same,Potency,[3],12.6 µM [inconclusive] (active)
